The text below walks through data of the OligoGym collection.
Further: reference of the scale not given here.

The target of the first assay is ASPRV1. As to the kind of experiment: pooled miR-30 sensor sort-seq; sequence = guide strand. The note with it: shRNA.
TTCAGGAACCTTAGCTTGGTGA gave a sensor-assay potency score (higher = more potent) of -1.12.

As for ATTGATGACTTCAAAGCTGTGC, the sensor-assay potency score (higher = more potent) was found to be 0.217.

Regarding TCATTGATGACTTCAAAGCTGT, the sensor-assay potency score (higher = more potent) was -0.318.

In turn, TTCAGCACCATTGGCCACCTTT displayed a sensor-assay potency score (higher = more potent) of -0.724.

TTTGTCATCAACAGCAGCTTGA displayed a sensor-assay potency score (higher = more potent) of -0.258.

For TTGCCTAGGGACACCGCTGTAT, the sensor-assay potency score (higher = more potent) is -1.05.

TTGAGTCTTTGTCATCAACAGC came in with a sensor-assay potency score (higher = more potent) of -1.26.

In the case of TTGAGGTCATTGATGACTTCAA, the sensor-assay potency score (higher = more potent) is -0.277.

TCTTTCAGGAACCTTAGCTTGG gave a sensor-assay potency score (higher = more potent) of -0.57.

The sequence TAGCTTGGTGATATGGTCCCAA yielded a sensor-assay potency score (higher = more potent) of 0.0777.

Another assay addresses ASTE1. The assay is described as above. The following applies: shRNA.
In turn, TAGAACAGCTGGTATTCTGTTT registered a sensor-assay potency score (higher = more potent) of -0.362.

The sequence TATTCTTCCATGGAACAGCAGA had a sensor-assay potency score (higher = more potent) of -0.626.

On to TTCATTACTATGATCTTCCACA, for which the sensor-assay potency score (higher = more potent) is -0.12.

Sequence TTTTTTTTTGAATTTGATCTAC displayed a sensor-assay potency score (higher = more potent) of -0.318.

On to TTTTCAACCATTAACAACCCAA, for which the sensor-assay potency score (higher = more potent) is -0.22.

Regarding TAGATATTCATAAAGTTGCTTA, the sensor-assay potency score (higher = more potent) was -0.483.

In turn, TTATCTGAAATGTCACATCCTC yielded a sensor-assay potency score (higher = more potent) of 0.002.

On to TAGCTTTGCTTTGGTCTCGGTG, for which the sensor-assay potency score (higher = more potent) is -0.912.

As for TTGAATTTGATCTACCTTTTGG, the sensor-assay potency score (higher = more potent) was -0.435.

TTTTTGAATTTGATCTACCTTT returned a sensor-assay potency score (higher = more potent) of -0.342.

For TTATCTAGTGCTTCGGTAGGGT, the sensor-assay potency score (higher = more potent) was determined as 0.589.

TTGAACTGAAGCAAAGACGGTG returned a sensor-assay potency score (higher = more potent) of 0.0207.

In a further assay the target is ATG13. Described as above. The note with it: shRNA.
In the case of TTCAGCAGCAATGACAGTCTGT, the sensor-assay potency score (higher = more potent) is 0.524.

In the case of TTCAAGACACCATATTTCCAGC, the sensor-assay potency score (higher = more potent) was -0.751.

As for TGACAGTCTGTTGTACACCGTG, the sensor-assay potency score (higher = more potent) was -0.356.

For TTGATTTCTTTATCACACTTTT, the sensor-assay potency score (higher = more potent) was -0.851.

The sequence TTGCTAAGTTGAACCAATCTGA showed a sensor-assay potency score (higher = more potent) of 0.054.

The sequence TTGAGAGTCTTCTACAGACGGG registered a sensor-assay potency score (higher = more potent) of -0.452.

Regarding AAATTTAATAAACTTGTCCAGG, the sensor-assay potency score (higher = more potent) was -1.15.

TTCAGTATCCTCACTACTGGAG displayed a sensor-assay potency score (higher = more potent) of -0.0842.

With TTTATCACACTTTTCATTCATT, the sensor-assay potency score (higher = more potent) was -0.513.

TTGGAGAAGATGATGAACGAGT showed a sensor-assay potency score (higher = more potent) of 0.0356.

For the sequence TATCATAACAAAGTCATCATGG, the sensor-assay potency score (higher = more potent) was determined as 0.359.

In a further assay the target is ATG16L1. The description is as above. The note with it: shRNA.
In the case of ATGAGTATCCACATTGTCCTGG, the sensor-assay potency score (higher = more potent) is -0.348.

Regarding TTTGTCCACACTGACAACGTGC, the sensor-assay potency score (higher = more potent) was -0.838.

In the case of TTTATGCAGACTTTGCTGCGTA, the sensor-assay potency score (higher = more potent) was -0.62.

Sequence TTTTGCTTCATTCATCTGCATC showed a sensor-assay potency score (higher = more potent) of -1.44.

TTTCTTGTAGCTGATTGTCATT came in with a sensor-assay potency score (higher = more potent) of -1.43.

In turn, TTGTAGCTGATTGTCATTCCAT returned a sensor-assay potency score (higher = more potent) of -0.0295.

Sequence TTGCAAAATCATTTGAAGCTGC came in with a sensor-assay potency score (higher = more potent) of 0.00437.
